Each binder was assayed against AgAbp1 (assay: SPOT peptide array binding signal intensity (averaged, normalized) (arbitrary units (background-subtracted, floor 0; scale differs between SH3 domains)); higher = stronger binding of the SH3 domain to the peptide).
Method: (§1)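 GST-tagged SH3 domains from S. cerevisiae (Sc), A. gossypii (Ag), C. albicans (Ca) and S. pombe (Sp) were incubated at 10 ug/ml overnight at 4 C on cellulose SPOT membranes carrying 292 synthetic 15-mer peptides mined from the S. cerevisiae proteome (cysteines replaced by serines). Binding was detected with anti-GST antibody, HRP secondary and chemiluminescence, quantified with Genespotter, and reported as normalized spot intensities averaged over biological replicates.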
With PKMLPIPSKPTLFDL the “SPOT peptide array binding signal intensity” value was 47.

What follows are binders tested against AgBbc1 in the same assay as above.
Method: as §1
In the case of PKMLPIPSKPTLFDL, the “SPOT peptide array binding signal intensity” value is reported as 7.5.

Each binder was assayed against AgBem1-D1 in the same assay as above.
Method: as §1
With PKMLPIPSKPTLFDL the “SPOT peptide array binding signal intensity” value was 490.

These binders were tested against AgBzz1-D1 in the same assay as above.
Method: as §1
In the case of PKMLPIPSKPTLFDL, the “SPOT peptide array binding signal intensity” value is reported as 24.

The binders below were run against AgBzz1-D2 in the same assay as above.
Method: as §1
For PKMLPIPSKPTLFDL, the “SPOT peptide array binding signal intensity” value was ≤ 0.

What follows are binders tested against AgCyk3 in the same assay as above.
Method: as §1
With PKMLPIPSKPTLFDL the “SPOT peptide array binding signal intensity” value was ≤ 0.

What follows are binders tested against AgFus1 in the same assay as above.
Method: as §1
With PKMLPIPSKPTLFDL the “SPOT peptide array binding signal intensity” value was 212.

Each binder was assayed against AgHof1 in the same assay as above.
Method: as §1
PKMLPIPSKPTLFDL was tested, and the “SPOT peptide array binding signal intensity” value was 6.

What follows are binders tested against AgHse1 in the same assay as above.
Method: as §1
In the case of PKMLPIPSKPTLFDL, the “SPOT peptide array binding signal intensity” value is reported as 106.

What follows are binders tested against AgLsb1 in the same assay as above.
Method: as §1
In the case of PKMLPIPSKPTLFDL, the “SPOT peptide array binding signal intensity” value is reported as 2.

What follows are binders tested against AgLsb4 in the same assay as above.
Method: as §1
In the case of PKMLPIPSKPTLFDL, the “SPOT peptide array binding signal intensity” value is reported as 18.5.

What follows are binders tested against AgMyo5 in the same assay as above.
Method: as §1
For PKMLPIPSKPTLFDL, the “SPOT peptide array binding signal intensity” value was 3.25.

These binders were tested against AgNbp2 in the same assay as above.
Method: as §1
In the case of PKMLPIPSKPTLFDL, the “SPOT peptide array binding signal intensity” value is reported as 91.

Each binder was assayed against AgRvs167 in the same assay as above.
Method: as §1
In the case of PKMLPIPSKPTLFDL, the “SPOT peptide array binding signal intensity” value is reported as 3.33.

What follows are binders tested against AgSho1 in the same assay as above.
Method: as §1
For PKMLPIPSKPTLFDL, the “SPOT peptide array binding signal intensity” value was 776.

Each binder was assayed against AgSla1-D1-D2 in the same assay as above.
Method: as §1
For PKMLPIPSKPTLFDL, the “SPOT peptide array binding signal intensity” value was ≤ 0.

Each binder was assayed against AgSla1-D3 in the same assay as above.
Method: as §1
With PKMLPIPSKPTLFDL the “SPOT peptide array binding signal intensity” value was 5.5.

These binders were tested against CaAbp1-D1 in the same assay as above.
Method: as §1
With PKMLPIPSKPTLFDL the “SPOT peptide array binding signal intensity” value was 434.

Each binder was assayed against CaAbp1-D2 in the same assay as above.
Method: as §1
For PKMLPIPSKPTLFDL, the “SPOT peptide array binding signal intensity” value was 459.

These binders were tested against CaBbc1 in the same assay as above.
Method: as §1
For PKMLPIPSKPTLFDL, the “SPOT peptide array binding signal intensity” value was 38.8.

These binders were tested against CaBem1-D1 in the same assay as above.
Method: as §1
For PKMLPIPSKPTLFDL, the “SPOT peptide array binding signal intensity” value was 95.

The binders below were run against CaBzz1-D1 in the same assay as above.
Method: as §1
In the case of PKMLPIPSKPTLFDL, the “SPOT peptide array binding signal intensity” value is reported as 362.

These binders were tested against CaBzz1-D2 in the same assay as above.
Method: as §1
In the case of PKMLPIPSKPTLFDL, the “SPOT peptide array binding signal intensity” value is reported as 146.

Each binder was assayed against CaCyk3 in the same assay as above.
Method: as §1
For PKMLPIPSKPTLFDL, the “SPOT peptide array binding signal intensity” value was 7.

Each binder was assayed against CaFus1 in the same assay as above.
Method: as §1
For PKMLPIPSKPTLFDL, the “SPOT peptide array binding signal intensity” value was 852.

What follows are binders tested against CaHof1 in the same assay as above.
Method: as §1
PKMLPIPSKPTLFDL was tested, and the “SPOT peptide array binding signal intensity” value was ≤ 0.

These binders were tested against CaHse1 in the same assay as above.
Method: as §1
With PKMLPIPSKPTLFDL the “SPOT peptide array binding signal intensity” value was 79.

Each binder was assayed against CaLsb1 in the same assay as above.
Method: as §1
In the case of PKMLPIPSKPTLFDL, the “SPOT peptide array binding signal intensity” value is reported as 2.

These binders were tested against CaLsb4 in the same assay as above.
Method: as §1
For PKMLPIPSKPTLFDL, the “SPOT peptide array binding signal intensity” value was 209.

Each binder was assayed against CaMyo5 in the same assay as above.
Method: as §1
For PKMLPIPSKPTLFDL, the “SPOT peptide array binding signal intensity” value was 89.5.

These binders were tested against CaNbp2 in the same assay as above.
Method: as §1
For PKMLPIPSKPTLFDL, the “SPOT peptide array binding signal intensity” value was 303.

These binders were tested against CaRvs167 in the same assay as above.
Method: as §1
In the case of PKMLPIPSKPTLFDL, the “SPOT peptide array binding signal intensity” value is reported as 47.

These binders were tested against CaRvs167-3 in the same assay as above.
Method: as §1
PKMLPIPSKPTLFDL was tested, and the “SPOT peptide array binding signal intensity” value was ≤ 0.

These binders were tested against CaSho1 in the same assay as above.
Method: as §1
In the case of PKMLPIPSKPTLFDL, the “SPOT peptide array binding signal intensity” value is reported as 1680.

These binders were tested against CaSla1-D1-D2 in the same assay as above.
Method: as §1
For PKMLPIPSKPTLFDL, the “SPOT peptide array binding signal intensity” value was 188.

What follows are binders tested against CaSla1-D3 in the same assay as above.
Method: as §1
PKMLPIPSKPTLFDL was tested, and the “SPOT peptide array binding signal intensity” value was 116.

These binders were tested against ScAbp1 in the same assay as above.
Method: as §1
PKMLPIPSKPTLFDL was tested, and the “SPOT peptide array binding signal intensity” value was 14.

What follows are binders tested against ScBbc1 in the same assay as above.
Method: as §1
With PKMLPIPSKPTLFDL the “SPOT peptide array binding signal intensity” value was 0.5.

What follows are binders tested against ScBem1-D1 in the same assay as above.
Method: as §1
In the case of PKMLPIPSKPTLFDL, the “SPOT peptide array binding signal intensity” value is reported as ≤ 0.

What follows are binders tested against ScBzz1-D1 in the same assay as above.
Method: as §1
PKMLPIPSKPTLFDL was tested, and the “SPOT peptide array binding signal intensity” value was 9.

The binders below were run against ScBzz1-D2 in the same assay as above.
Method: as §1
PKMLPIPSKPTLFDL was tested, and the “SPOT peptide array binding signal intensity” value was 22.

The binders below were run against ScCyk3 in the same assay as above.
Method: as §1
PKMLPIPSKPTLFDL was tested, and the “SPOT peptide array binding signal intensity” value was 3.

The binders below were run against ScFus1 in the same assay as above.
Method: as §1
In the case of PKMLPIPSKPTLFDL, the “SPOT peptide array binding signal intensity” value is reported as 405.

These binders were tested against ScHof1 in the same assay as above.
Method: as §1
In the case of PKMLPIPSKPTLFDL, the “SPOT peptide array binding signal intensity” value is reported as ≤ 0.

The binders below were run against ScHse1 in the same assay as above.
Method: as §1
In the case of PKMLPIPSKPTLFDL, the “SPOT peptide array binding signal intensity” value is reported as 73.5.

What follows are binders tested against ScLsb1 in the same assay as above.
Method: as §1
PKMLPIPSKPTLFDL was tested, and the “SPOT peptide array binding signal intensity” value was 11.5.

Each binder was assayed against ScLsb2 in the same assay as above.
Method: as §1
For PKMLPIPSKPTLFDL, the “SPOT peptide array binding signal intensity” value was ≤ 0.

What follows are binders tested against ScLsb3 in the same assay as above.
Method: as §1
With PKMLPIPSKPTLFDL the “SPOT peptide array binding signal intensity” value was 172.

The binders below were run against ScLsb4 in the same assay as above.
Method: as §1
In the case of PKMLPIPSKPTLFDL, the “SPOT peptide array binding signal intensity” value is reported as 80.

These binders were tested against ScMyo3 in the same assay as above.
Method: as §1
With PKMLPIPSKPTLFDL the “SPOT peptide array binding signal intensity” value was 0.5.

What follows are binders tested against ScMyo5 in the same assay as above.
Method: as §1
In the case of PKMLPIPSKPTLFDL, the “SPOT peptide array binding signal intensity” value is reported as 2.

Each binder was assayed against ScNbp2 in the same assay as above.
Method: as §1
With PKMLPIPSKPTLFDL the “SPOT peptide array binding signal intensity” value was 240.

What follows are binders tested against ScPex13 in the same assay as above.
Method: as §1
For PKMLPIPSKPTLFDL, the “SPOT peptide array binding signal intensity” value was 229.

Each binder was assayed against ScRvs167 in the same assay as above.
Method: as §1
For PKMLPIPSKPTLFDL, the “SPOT peptide array binding signal intensity” value was 30.5.

Each binder was assayed against ScSho1 in the same assay as above.
Method: as §1
In the case of PKMLPIPSKPTLFDL, the “SPOT peptide array binding signal intensity” value is reported as 673.

Each binder was assayed against ScSla1-D1-D2 in the same assay as above.
Method: as §1
With PKMLPIPSKPTLFDL the “SPOT peptide array binding signal intensity” value was 179.

What follows are binders tested against ScSla1-D3 in the same assay as above.
Method: as §1
With PKMLPIPSKPTLFDL the “SPOT peptide array binding signal intensity” value was 374.

What follows are binders tested against SpAbp1-D1 in the same assay as above.
Method: as §1
With PKMLPIPSKPTLFDL the “SPOT peptide array binding signal intensity” value was 286.

Each binder was assayed against SpBbc1 in the same assay as above.
Method: as §1
PKMLPIPSKPTLFDL was tested, and the “SPOT peptide array binding signal intensity” value was 0.5.

The binders below were run against SpBzz1-D1 in the same assay as above.
Method: as §1
With PKMLPIPSKPTLFDL the “SPOT peptide array binding signal intensity” value was 426.

What follows are binders tested against SpBzz1-D2 in the same assay as above.
Method: as §1
For PKMLPIPSKPTLFDL, the “SPOT peptide array binding signal intensity” value was 20.5.

The binders below were run against SpCyk3 in the same assay as above.
Method: as §1
With PKMLPIPSKPTLFDL the “SPOT peptide array binding signal intensity” value was ≤ 0.

These binders were tested against SpHof1 in the same assay as above.
Method: as §1
With PKMLPIPSKPTLFDL the “SPOT peptide array binding signal intensity” value was 154.

The binders below were run against SpHof1-2 in the same assay as above.
Method: as §1
PKMLPIPSKPTLFDL was tested, and the “SPOT peptide array binding signal intensity” value was 410.

The binders below were run against SpHof1-3 in the same assay as above.
Method: as §1
PKMLPIPSKPTLFDL was tested, and the “SPOT peptide array binding signal intensity” value was 433.

What follows are binders tested against SpHse1 in the same assay as above.
Method: as §1
In the case of PKMLPIPSKPTLFDL, the “SPOT peptide array binding signal intensity” value is reported as 136.

The binders below were run against SpLsb1 in the same assay as above.
Method: as §1
In the case of PKMLPIPSKPTLFDL, the “SPOT peptide array binding signal intensity” value is reported as 15.5.

The binders below were run against SpLsb4 in the same assay as above.
Method: as §1
For PKMLPIPSKPTLFDL, the “SPOT peptide array binding signal intensity” value was 402.

What follows are binders tested against SpMyo1 in the same assay as above.
Method: as §1
In the case of PKMLPIPSKPTLFDL, the “SPOT peptide array binding signal intensity” value is reported as 82.

The binders below were run against SpNbp2 in the same assay as above.
Method: as §1
With PKMLPIPSKPTLFDL the “SPOT peptide array binding signal intensity” value was 55.5.

The binders below were run against SpPex13 in the same assay as above.
Method: as §1
In the case of PKMLPIPSKPTLFDL, the “SPOT peptide array binding signal intensity” value is reported as 39.5.

Each binder was assayed against SpRvs167 in the same assay as above.
Method: as §1
For PKMLPIPSKPTLFDL, the “SPOT peptide array binding signal intensity” value was 45.3.

What follows are binders tested against SpSla1-D1-D2 in the same assay as above.
Method: as §1
In the case of PKMLPIPSKPTLFDL, the “SPOT peptide array binding signal intensity” value is reported as 12.

What follows are binders tested against SpSla1-D3 in the same assay as above.
Method: as §1
With PKMLPIPSKPTLFDL the “SPOT peptide array binding signal intensity” value was 132.

Source: the supplement of paper PMC4466140
